CHOP inhibitor: blocks CHOP induction under ER stress; CHO-K1 CHOP-promoter luciferase, tunicamycin-induced, 15-18 h; inhibition, % at 10 µM; 3.8% of 220,000 active; AID 2732;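 active means compounds that reduced the stress-induced luciferase reporter signal by more than about 70% of percent inhibition, limit read from the data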;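 further: 0% = tunicamycin plus vehicle and 100% = wells without tunicamycin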
WT yeast gro inh: growth inhibition of WT yeast, mitochondrial fusion screen; mitochondrial fusion phenotypic screen, WT strain; inhibition, % at 10 µM; 2.1% of 190,000 active; in the data active means inhibition above about 58%; tested in S. cerevisiae
Lmaj promast: reduces viability of Leishmania major promastigotes. 9% of 200,000 active. inhibition, % at 10 µM. resazurin fluorescence viability; in the data active means inhibition above about 50%;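 further: promastigotes grown with compound for 44 hours at 28 °C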
RAM inhibit: inhibitors of the yeast RAM network. inhibition, % at 50 µM. AID 868. S. cerevisiae dse1pr::URA3 reporter, 5-FOA growth OD615, 2 d; analog-sensitive cbk1-as2 kinase mutant strain. 1.8% of 190,000 active;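 active means inhibition above a set limit, 3 SD over mean compound inhibition, cut at about 8.4% in these data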;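 further: 0% = DMSO-only wells with no growth and 100% = 10 µM 1-NA-PP1 full growth; inhibition rescues growth on 5-FOA so higher OD means more RAM inhibition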
The depositor's hits bear a star; . = no result shown. This is a sample that favours compounds with a hit; in the whole collection about 13% have one here.

SMILES	CHOP inhibitor	WT yeast gro inh	Lmaj promast	RAM inhibit
C/C(=C\c1ccccc1)C(=O)N1CCN(c2cccc(C(F)(F)F)c2)CC1	82*	47	55*	3
CN1C=CC=C/C1=C1\SC(=S)N(N)C1=O	10	11	0	0
Cc1nc(-c2cccc(Br)c2)ccc1C(=O)O	6	-11	-13	1
O=S(=O)(NC(=S)NC1CCCCC1)c1ccc(Br)cc1	27	7	-9	6
Cn1c(CC(=O)Nc2ccc(F)cc2)c(Sc2ccccc2)c2ccccc21	79*	8	-1	6
CCOc1ccccc1N=C1SC(CC(=O)Nc2ccc(OC)cc2OC)C(=O)N1CCC1=CCCCC1 (stereo unspecified)	46	17	80*	3
CC1CCN(C(=O)c2ccc3c(c2NCCO)C(=O)c2ccccc2C3=O)CC1	20	71*	37	1
Cc1ccccc1-n1c(SCC(=O)N/N=C/C=C/c2ccccc2[N+](=O)[O-])nc2ccccc2c1=O	6	6	60*	5
COc1ccc(NC(=O)C2=C(C)Nc3nc(CCCO)nn3C2c2ccc(OC)c(OC)c2)cc1 (stereo unspecified)	15	11	-5	0
Cc1nonc1C1CCCN1C(=O)c1cc(COc2ccc(F)cc2F)on1 (stereo unspecified)	-4	15	19	3
Cc1nnc(SCC(=O)Nc2nc(-c3ccc(F)cc3)cs2)[nH]c1=O	2	14	-4	2
CC(=O)c1cccc(NC(=O)Nc2cccs2)c1	28	7	-8	0
O=C1c2[nH]nc(-c3ccccc3O)c2C(c2ccccc2)N1Cc1ccco1 (stereo unspecified)	-7	-11	78*	3
COc1ccc(NC(=O)Nc2ccc(N(C)C)cc2)cc1	11	9	4	1
O=C1CC(SC(=Nc2ccccc2)Nc2ccccc2)C(=O)N1c1ccc(Cl)c(Cl)c1 (stereo unspecified)	90*	62*	66*	2
Clc1cccc(-c2ccnc3nc(-n4cccc4)nn23)c1	76*	15	-8	1
COc1cc(Cl)c(C)cc1NC(=O)c1cccc(OC)c1OC	23	11	8	10*
CCn1c(=O)c(C(=O)CN2CCN(S(=O)(=O)c3cc(C)ccc3C)CC2)c(N)n(Cc2ccccc2)c1=O	63	28	65*	1
O=C(N/N=C1\C2CN3CCN(C2)CC1(c1ccccc1)C3)c1ccc(F)cc1	1	-12	-4	1
O=C(Nc1cccc(Cl)c1N1CCCC1)c1ccc(Br)o1	73*	68*	-3	2
Cc1cccc(N2CCN(C(=O)COc3ccc4c(c3)CCC4)CC2)c1C	69	73*	-6	4
COc1cc(-c2nnc(COc3ccc4cc(Br)ccc4c3)o2)cc(OC)c1OC	63	9	-4	3
O=C(N/N=C/c1ccc(Cl)cc1)C1CC12CCC2 (stereo unspecified)	15	2	9	1
COc1ccc(C(=O)/C=C/c2cccs2)c(OC(=O)c2cccc([N+](=O)[O-])c2)c1	-99	17	23	9.3*
CCOc1cc(C(=O)OCC(=O)Nc2c(C)cccc2C)ccc1OCC(=O)N1CCOCC1	21	-6	-7	0
SMILES	CHOP inhibitor	WT yeast gro inh	Lmaj promast	RAM inhibit
O=C(CSc1n[nH]c(-c2ccccc2Cl)n1)NCc1cccc(C(=O)O)c1	14	13	-9	4
c1ccc(CCn2nnnc2C(c2cccs2)N2CCN(Cc3ccc4c(c3)OCO4)CC2)cc1 (stereo unspecified)	24	2	80*	0
COc1ccc(CC2(CO)CCN(Cc3cccc4nccnc34)CC2)cc1	14	-24	27	0
CC1(C)CC(=O)C2=C(C1)N(c1ccc(F)cc1)C(=O)CC2c1ccsc1 (stereo unspecified)	-18	3	0	1
CCOC(=O)Nc1nc(-c2ccccc2)c(C(=O)c2ccc(Cl)cc2)s1	-20	59*	4	1
CCOc1ccc(NC(=O)C2CCCN(S(=O)(=O)c3cccc4nsnc34)C2)cc1 (stereo unspecified)	74*	9	-6	5
O=C(N/N=C/c1nn(-c2ccccc2)cc1-c1ccc(Cl)cc1)c1ccncc1	17	47	60*	3
S=c1[nH]nc(C2CCCCC2)n1/N=C/c1ccncc1	55	-3	-4	1
CCn1cc(C(=O)O)c(=O)c2cc(F)c(N3CCN(C(=S)NC(=O)c4cccc(C)c4)CC3)cc21	-6	.	.	.
C=C(C)COc1ccc(-c2[nH]ncc2-c2ccc(Br)cc2)c(O)c1	106*	95*	1	7
Cc1cc(NCCCN2CCOCC2)n2nc(C)c(-c3ccccc3)c2n1	-5	8	66*	4
O=C(Nc1ccc(F)cc1)C1CCC(CNc2c(N3CCCCC3)c(=O)c2=O)CC1 (stereo unspecified)	-12	.	.	.
O=C1CC(/C=C/c2cccnc2)=Nc2ccccc2N1	10	0	65*	-1

High-throughput results (PubChem)
